# Source: PubChem BioAssay (Tox21)
# Results filed as inconclusive are left out. Unmarked numbers belong to inactive results. Calls of active or inactive are those of the source. The call rests on the fitted dose curve; in most records, active means well fitted curve in the direction sought with a large enough effect in the repeat runs; inconclusive means weak or mixed curves; inactive means no such curve, though single readings can be large; an effect the other way counts as inactive or inconclusive.
# System: not listed separately
# Assay: qHTS assay to identify small molecule agonists of the estrogen related receptor signaling pathway with the pleiotropic PPARgamma coactivator (PGC) (AID 1224823)
# Conditions: ERR/PGC reporter cell line, luciferase agonist mode; series mostly up to 46.1 µM; activation: at the top concentration
# In short: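 Luminescence from One-Glo reagent (30 min, room temperature) was read after 18 h compound treatment at 37 C of PGC/ERR cells plated 6 h beforehand; compounds delivered in DMSO by pin tool.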
# On the % scale 0 is the no-effect control and ±100 the full control effect.
row,SMILES,activation [%]
1,CC1=C(C)C(=O)C(CCCCC#CCCCC#CCO)=C(C)C1=O,-6.86
2,Cc1nc2sccn2c(=O)c1CCN1CCC(=C(c2ccc(F)cc2)c2ccc(F)cc2)CC1,-12.2
3,O=C(O)c1cccnc1Nc1cccc(C(F)(F)F)c1,1.95
4,O=C(Nc1ccccc1)c1cc([N+](=O)[O-])ccc1Cl,9.37

# System: not listed separately
# Assay: qHTS assay to identify small molecule antagonists of the estrogen related receptor (ERR) signaling pathway from Tox21 library - cell viability counter screen (AID 1224834); further: nearly all actives have a fitted effect of over 30% in size; further: potency means the concentration at half of the fitted maximal effect
# Conditions: ERR reporter cells viability, CellTiter-Fluor, 17.5 h; series mostly up to 92.4 µM; viability change, negative = cytotoxic: at the top concentration
# In short: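 Multiplexed viability counter screen in ERR cells: 17.5 h compound exposure at 37 C, CellTiter-Fluor added, 30 min at 37 C/5% CO2, fluorescence read.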
SMILES,Potency,"viability change, negative = cytotoxic"
O=C1c2ccccc2C(=O)C1c1ccc2cc(S(=O)(=O)O)cc(S(=O)(=O)O)c2n1,29.5 µM (active),
CCCCCCCCCCCCN1CCOCC1,,2.73%
CC(=O)c1ccc(Cl)c(Cl)c1Cl,,1.2%
CC(C(=O)O)c1ccc(/C=C2\CCCCC2=O)cc1 (configuration not stated),,-0.0286% [at 42.5 µM]
COC=O,,0.652% [at 8.39 µM]
Cc1c(N=C=O)cccc1N=C=O,,-3.72%
CC(=O)c1cccnc1,,1.43%
O=[N+]([O-])c1ccc(Cl)cc1Cl,,0.0699%
CCCCCCCCNC,,0.886%
C=C(C)C(=O)OCCCCCCCCCCOC(=O)C(=C)C,,0.747%
Cc1cc(C)c(C)c(O)c1,,3.62%
CCC(=O)O[C@]1(C(=O)COC)[C@@H](C)C[C@H]2[C@@H]3CCC4=CC(=O)C=C[C@]4(C)C3(F)[C@@H](O)C[C@@]21C (some centres not stated),,-2.85% [at 42.5 µM]
CCN(CC)CC(=O)OCC(=O)[C@@]1(O)CC[C@H]2[C@@H]3CCC4=CC(=O)CC[C@]4(C)[C@H]3[C@@H](O)C[C@@]21C,,0.365% [at 42.5 µM]
CC1=C(C)C(=O)C(CCCCC#CCCCC#CCO)=C(C)C1=O,23.7 µM (active),
C=CC(=O)OCCCCCCCCCC,,1.31%
O=C(Cl)c1ccc(F)c(Cl)c1,,1.1%
O=C(NC1CCN(CCc2c[nH]c3ccccc23)CC1)c1ccccc1,,-9.52% [at 42.5 µM]
CCOc1ccccc1O,,-0.308%
CCN(CCCCOC(=O)c1ccc(OC)c(OC)c1)C(C)Cc1ccc(OC)cc1 (configuration not stated),,-4.62% [at 42.5 µM]
CC1(C)CC(O)CC(C)(C)N1[O],,6.73%

SMILES,Potency,"viability change, negative = cytotoxic"
Cc1nc2sccn2c(=O)c1CCN1CCC(=C(c2ccc(F)cc2)c2ccc(F)cc2)CC1,,1.03% [at 42.5 µM]
CC(=O)S[C@H](C(=O)N[C@H]1Cc2ccccc2[C@H]2CCC[C@@H](C(=O)O)N2C1=O)C(C)C,,-0.0568%
CCOC(OCC)OCC,,1.1%
Cc1c(Cl)cccc1Nc1ccccc1C(=O)O,,-1.81% [at 42.5 µM]
COC(=O)c1cc(Cl)ccc1[N+](=O)[O-],,-0.237%
O=C(Nc1ccc2c(c1)Cc1ccccc1-2)C(F)(F)F,,3.46%
O=C(OCCCCCOC(=O)c1ccccc1)c1ccccc1,,7.65%
O=C1OC(=O)C2CC=CCC12 (configuration not stated),,4%
O=C1C=CCCC1,,0.429%
O=C(O)CNc1ccccc1,,-0.86%
O=C(O)c1cccnc1Nc1cccc(C(F)(F)F)c1,,0.802% [at 42.5 µM]
O=Cc1ccc([N+](=O)[O-])cc1,,-1.26%
O=C(O)c1cccc(C(=O)O)c1C(=O)O,,2.03%
O=C(Nc1ccccc1)c1cc([N+](=O)[O-])ccc1Cl,,-9.96%
C/C=C1\[C@H]2C=C(C)C[C@]1(N)c1ccc(=O)[nH]c1C2,,2.05% [at 42.5 µM]
FC(F)(Cl)C(F)(Cl)Cl,,0.619%
CC(CC(C#N)(c1ccccc1)C(C)C)N(C)C (configuration not stated),,3.77% [at 42.5 µM]
CO[C@@H]1COCC[C@@H]1N[C@@H]1CC[C@@](C(=O)N2CCc3ncc(C(F)(F)F)cc3C2)(C(C)C)C1,,6.09%
CC[C@H](NC(C)C)[C@H](O)c1ccc(O)c2[nH]c(=O)ccc12,,4.57% [at 42.5 µM]

# Target: Luciferin 4-monooxygenase (Photinus pyralis) (UniProt P08659)
# Assay: qHTS assay to identify small molecule inhibitors of firefly luciferase (AID 1224835); further: nearly all actives have a fitted effect of over 25% in size; further: potency means the concentration at half of the fitted maximal effect
# Conditions: purified P. pyralis luciferase, luminescence inhibition; series mostly up to 115 µM; activity change, negative = inhibition: at the top concentration
# In short: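 Inhibition of purified Photinus luciferase is measured by luminescence. Substrate levels (D-luciferin, ATP) sit at their KM values. Each compound is tested in a concentration series.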
# Luciferin 4-monooxygenase (Photinus pyralis), sequence (P08659 whole entry, looked up): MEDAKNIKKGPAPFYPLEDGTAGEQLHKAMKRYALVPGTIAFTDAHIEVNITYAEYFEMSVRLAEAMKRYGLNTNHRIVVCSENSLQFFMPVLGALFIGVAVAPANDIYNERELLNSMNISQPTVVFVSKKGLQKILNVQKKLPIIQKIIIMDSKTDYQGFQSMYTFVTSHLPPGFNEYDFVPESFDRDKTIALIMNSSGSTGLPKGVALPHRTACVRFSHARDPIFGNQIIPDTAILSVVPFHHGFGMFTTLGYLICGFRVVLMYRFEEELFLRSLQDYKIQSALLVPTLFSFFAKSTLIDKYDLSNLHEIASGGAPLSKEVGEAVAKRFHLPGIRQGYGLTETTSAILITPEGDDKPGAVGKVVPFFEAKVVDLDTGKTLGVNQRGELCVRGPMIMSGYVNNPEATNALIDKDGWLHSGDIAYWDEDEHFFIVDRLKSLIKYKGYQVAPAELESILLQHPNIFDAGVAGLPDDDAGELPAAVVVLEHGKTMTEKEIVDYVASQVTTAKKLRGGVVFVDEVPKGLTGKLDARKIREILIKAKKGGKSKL
SMILES,Potency,"activity change, negative = inhibition"
O=C1c2ccccc2C(=O)C1c1ccc2cc(S(=O)(=O)O)cc(S(=O)(=O)O)c2n1,30.6 µM (active),
CCCCCCCCCCCCN1CCOCC1,,-0.0535%
CC(=O)c1ccc(Cl)c(Cl)c1Cl,,-0.367%
CC(C(=O)O)c1ccc(/C=C2\CCCCC2=O)cc1 (configuration not stated),30.9 µM (active),
COC=O,,-0.731% [at 10.5 µM]
Cc1c(N=C=O)cccc1N=C=O,,0.898%
CC(=O)c1cccnc1,,0.324%
O=[N+]([O-])c1ccc(Cl)cc1Cl,,-7.44%
CCCCCCCCNC,,2.96%
C=C(C)C(=O)OCCCCCCCCCCOC(=O)C(=C)C,,-10.6%
Cc1cc(C)c(C)c(O)c1,,-14.1%
CCC(=O)O[C@]1(C(=O)COC)[C@@H](C)C[C@H]2[C@@H]3CCC4=CC(=O)C=C[C@]4(C)C3(F)[C@@H](O)C[C@@]21C (some centres not stated),,3.5% [at 52.9 µM]
CCN(CC)CC(=O)OCC(=O)[C@@]1(O)CC[C@H]2[C@@H]3CCC4=CC(=O)CC[C@]4(C)[C@H]3[C@@H](O)C[C@@]21C,,2.42% [at 52.9 µM]
CC1=C(C)C(=O)C(CCCCC#CCCCC#CCO)=C(C)C1=O,,0.298% [at 52.9 µM]
C=CC(=O)OCCCCCCCCCC,,3.21%
O=C(Cl)c1ccc(F)c(Cl)c1,,-9.65%
O=C(NC1CCN(CCc2c[nH]c3ccccc23)CC1)c1ccccc1,,-0.235% [at 52.9 µM]
CCOc1ccccc1O,,-1.83%
CCN(CCCCOC(=O)c1ccc(OC)c(OC)c1)C(C)Cc1ccc(OC)cc1 (configuration not stated),,-0.0878% [at 52.9 µM]
CC1(C)CC(O)CC(C)(C)N1[O],,0.848%

SMILES,Potency,"activity change, negative = inhibition"
Cc1nc2sccn2c(=O)c1CCN1CCC(=C(c2ccc(F)cc2)c2ccc(F)cc2)CC1,,12% [at 52.9 µM]
CC(=O)S[C@H](C(=O)N[C@H]1Cc2ccccc2[C@H]2CCC[C@@H](C(=O)O)N2C1=O)C(C)C,,4%
CCOC(OCC)OCC,,1.57%
Cc1c(Cl)cccc1Nc1ccccc1C(=O)O,,-3.21% [at 52.9 µM]
COC(=O)c1cc(Cl)ccc1[N+](=O)[O-],,2.61%
O=C(Nc1ccc2c(c1)Cc1ccccc1-2)C(F)(F)F,6.33 µM (active),
O=C(OCCCCCOC(=O)c1ccccc1)c1ccccc1,,1.25%
O=C1OC(=O)C2CC=CCC12 (configuration not stated),,4.14%
O=C1C=CCCC1,,0.216%
O=C(O)CNc1ccccc1,,-7.4%
O=C(O)c1cccnc1Nc1cccc(C(F)(F)F)c1,19.5 µM (active),
O=Cc1ccc([N+](=O)[O-])cc1,,-3.08%
O=C(O)c1cccc(C(=O)O)c1C(=O)O,,0.294%
O=C(Nc1ccccc1)c1cc([N+](=O)[O-])ccc1Cl,,-9.9%
C/C=C1\[C@H]2C=C(C)C[C@]1(N)c1ccc(=O)[nH]c1C2,,-1.47% [at 52.9 µM]
FC(F)(Cl)C(F)(Cl)Cl,,1.4%
CC(CC(C#N)(c1ccccc1)C(C)C)N(C)C (configuration not stated),,-0.46% [at 52.9 µM]
CO[C@@H]1COCC[C@@H]1N[C@@H]1CC[C@@](C(=O)N2CCc3ncc(C(F)(F)F)cc3C2)(C(C)C)C1,,4.42%
CC[C@H](NC(C)C)[C@H](O)c1ccc(O)c2[nH]c(=O)ccc12,,0.264% [at 52.9 µM]
